The values below come from PubChem BioAssay (NCI).

This is part of a sample that, as a whole, favours compounds with a hit. Of some 79,000 tested, about 15% had one in any assay. Unmarked numbers belong to inactive results. The source made the active and inactive calls. Rule as the data show it: active = growth inhibition above about 70%; inactive = the rest.

Assay [1] can be described thus: NCI Yeast Anticancer Drug Screen. Data for the rad50 strain (AID 155).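 Also: 0% = growth of vehicle-only cultures of the same strain.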 The settings on record: S. cerevisiae rad50 strain growth inhibition, active compounds read high. Put shortly: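 A DNA repair-deficient yeast mutant serves as the test organism; compound-induced growth inhibition is calculated against vehicle-treated cells.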
Assay [2] in a line: NCI Yeast Anticancer Drug Screen. Data for the mec2-1 strain (AID 157). To be noted: S. cerevisiae mec2-1 strain, active compounds read high. The procedure, abridged:
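Yeast mec2-1 mutant treated with compound. Readout: growth inhibition vs vehicle controls.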

Assay [3] is described as follows: NCI Yeast Anticancer Drug Screen. Data for the sgs1 mgt1 strain (AID 161).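 Also: 0% = growth of cultures given vehicle only.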 To be noted: S. cerevisiae sgs1 mgt1 strain, active compounds read high. The procedure, abridged: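 Genetically altered yeast, compound exposure, growth inhibition relative to vehicle.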
Assay [4] can be described thus: NCI Yeast Anticancer Drug Screen. Data for the cln2 rad14 strain (AID 165).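 Also: 0% = growth equal to vehicle treated cultures.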 To be noted: S. cerevisiae cln2 rad14 strain, active compounds read high. Put shortly:
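cln2 rad14 yeast strain; compound exposure; growth inhibition read vs vehicle controls.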

A short description of assay [5]: NCI Yeast Anticancer Drug Screen. Data for the bub3 strain (AID 167). The settings on record: S. cerevisiae bub3 mutant strain, active compounds read high. Put shortly:
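Inhibition values come from growth of compound-treated mutant yeast normalised to vehicle-treated controls.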

Assay [6] is described as follows: NCI Yeast Anticancer Drug Screen. Data for the mlh1 rad18 strain (AID 175). The settings on record: S. cerevisiae mlh1 rad18 strain growth inhibition, active compounds read high. The procedure, abridged:
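Yeast w/ defined DNA-repair lesions; compound exposure; growth vs vehicle controls → % inhibition.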

The mark [7] stands for this setting: at 5.0 µM (retest, dose inferred, filed as 0.5).
[8] abbreviates: at 50.0 µM (retest, dose inferred, filed as 5.0).

Regarding `COc1ccc(C2COc3cc(OC(C)=O)c(OC(C)=O)cc3C2)cc1` (stereo not given), the growth inhibition in assay [1] (setting [7]) is -1%; in assay [1] (setting [8]) it was 93% (active); in assay [1] (at 50.0 µM), 96.1% (active); in assay [2] (setting [7]), 2%; in assay [2] (setting [8]), 95% (active); in assay [2] (at 50.0 µM) it was 95.9% (active). Moreover, the growth inhibition in assay [3] (setting [7]) is 1%; in assay [3] (setting [8]), 93% (active); in assay [3] (at 50.0 µM) it was 95% (active); in assay [4] (setting [7]) it was 4%; in assay [4] (setting [8]), 93% (active); in assay [4] (at 50.0 µM), 94.9% (active). Besides, the growth inhibition in assay [5] (setting [7]) is 24%; in assay [5] (setting [8]), 96% (active); in assay [5] (at 50.0 µM), 97.1% (active); in assay [6] (setting [7]), -3%; in assay [6] (setting [8]) it was 94% (active); in assay [6] (at 50.0 µM) it was 96.6% (active).

For `Cc1c(C[n+]2cc3ccccc3cc2/C=N/O)ccc2ccccc12`, the growth inhibition in assay [1] (setting [7]) is 1%; in assay [1] (setting [8]), 31%; in assay [1] (at 50.0 µM) it was 19.1%; in assay [2] (setting [7]), 3%; in assay [2] (setting [8]), 39%; in assay [2] (at 50.0 µM), 10.1%. The growth inhibition in assay [3] (setting [7]) was 2%; in assay [3] (setting [8]), 31%; in assay [3] (at 50.0 µM) it was 5.5%; in assay [4] (setting [7]), -2%; in assay [4] (setting [8]), -6%; in assay [4] (at 50.0 µM), -3.1%. Also, the growth inhibition in assay [5] (setting [7]) was 1%; in assay [5] (setting [8]), 19%; in assay [5] (at 50.0 µM), 97.2% (active); in assay [6] (setting [7]), 1%; in assay [6] (setting [8]) it was 37%; in assay [6] (at 50.0 µM), 16.8%.

For the compound `CC(=O)c1ccc(Cl)c(N=Cc2cc(Br)ccc2O)c1`, the growth inhibition is 55% in assay [1] (setting [7]); 77% (active) in assay [1] (setting [8]); 68.4% in assay [1] (at 50.0 µM); 35% in assay [2] (setting [7]); 81% (active) in assay [2] (setting [8]); 70.4% (active) in assay [2] (at 50.0 µM). The growth inhibition in assay [3] (setting [7]) was 57%; in assay [3] (setting [8]), 95% (active); in assay [3] (at 50.0 µM), 67.4%; in assay [4] (setting [7]) it was 34%; in assay [4] (setting [8]), 56%; in assay [4] (at 50.0 µM) it was 24.4%. Moreover, the growth inhibition in assay [5] (setting [7]) is 52%; in assay [5] (setting [8]), 98% (active); in assay [5] (at 50.0 µM) it was 78.2% (active); in assay [6] (setting [7]), 64%; in assay [6] (setting [8]), 96% (active); in assay [6] (at 50.0 µM) it was 61.5%.

With `C=CS(=O)(=O)c1ccc2ccccc2c1`, the growth inhibition is -100% in assay [1] (setting [7]); 97% (active) in assay [1] (setting [8]); 99.5% (active) in assay [1] (at 50.0 µM); -22% in assay [2] (setting [7]); 98% (active) in assay [2] (setting [8]); 99.4% (active) in assay [2] (at 50.0 µM). The growth inhibition is -20% in assay [3] (setting [7]); 98% (active) in assay [3] (setting [8]); 99.2% (active) in assay [3] (at 50.0 µM); -34% in assay [4] (setting [7]); 97% (active) in assay [4] (setting [8]); 98.7% (active) in assay [4] (at 50.0 µM). In addition, the growth inhibition in assay [5] (setting [7]) is -35%; in assay [5] (setting [8]), 97% (active); in assay [5] (at 50.0 µM) it was 98.8% (active); in assay [6] (setting [7]), -93%; in assay [6] (setting [8]) it was 97% (active); in assay [6] (at 50.0 µM), 99% (active).

`O=C(OCc1ccccc1)C(O)c1ccccc1` (stereo not given): the growth inhibition in assay [1] (setting [7]) was -2%; in assay [1] (setting [8]), 16%; in assay [1] (at 50.0 µM), 24.1%; in assay [2] (setting [7]) it was 2%; in assay [2] (setting [8]), 6%; in assay [2] (at 50.0 µM) it was -7.1%. Further, the growth inhibition is -1% in assay [3] (setting [7]); 3% in assay [3] (setting [8]); -14.7% in assay [3] (at 50.0 µM); -4% in assay [4] (setting [7]); 1% in assay [4] (setting [8]); 41.1% in assay [4] (at 50.0 µM). Moreover, the growth inhibition in assay [5] (setting [7]) is -3%; in assay [5] (setting [8]), -2%; in assay [5] (at 50.0 µM), 18.4%; in assay [6] (setting [7]), -1%; in assay [6] (setting [8]) it was 10%; in assay [6] (at 50.0 µM), 16.2%.

With `Cc1nc(C(N)=S)sc1C(=O)CC(=O)C(=O)Nc1nc2ccccc2[nH]1`, the growth inhibition is 10% in assay [1] (setting [7]); -9% in assay [1] (setting [8]); -7.35% in assay [1] (at 50.0 µM); 11% in assay [2] (setting [7]); 24% in assay [2] (setting [8]); 23.1% in assay [2] (at 50.0 µM). Further, the growth inhibition in assay [3] (setting [7]) is 13%; in assay [3] (setting [8]), -110%; in assay [3] (at 50.0 µM), -24.9%; in assay [4] (setting [7]), 7%; in assay [4] (setting [8]) it was 3%; in assay [4] (at 50.0 µM), 2.85%. In addition, the growth inhibition in assay [5] (setting [7]) was 11%; in assay [5] (setting [8]), -7%; in assay [5] (at 50.0 µM), 1.75%; in assay [6] (setting [7]), 12%; in assay [6] (setting [8]), 25%; in assay [6] (at 50.0 µM) it was -42.5%.

Turning to `Nc1ccc(S(=O)(=O)Nc2ccccc2)cc1`, the growth inhibition in assay [1] (setting [7]) is -4%; in assay [1] (setting [8]), 42%; in assay [1] (at 50.0 µM), -7.35%; in assay [2] (setting [7]), 7%; in assay [2] (setting [8]), 7%; in assay [2] (at 50.0 µM), -9.35%. The growth inhibition in assay [3] (setting [7]) was -1%; in assay [3] (setting [8]), 3%; in assay [3] (at 50.0 µM) it was 26.1%; in assay [4] (setting [7]) it was 0%; in assay [4] (setting [8]), -6%; in assay [4] (at 50.0 µM), 50.7%. For the same compound, the growth inhibition in assay [5] (setting [7]) is 37%; in assay [5] (setting [8]), -1%; in assay [5] (at 50.0 µM), -2.1%; in assay [6] (setting [7]), 0%; in assay [6] (setting [8]), 4%; in assay [6] (at 50.0 µM) it was 4.25%.

On to `COc1c(I)cc(I)c(O)c1I`, for which the growth inhibition was 6% in assay [1] (setting [7]); 39% in assay [1] (setting [8]); 94.4% (active) in assay [1] (at 50.0 µM); 10% in assay [2] (setting [7]); 80% (active) in assay [2] (setting [8]); 93.8% (active) in assay [2] (at 50.0 µM). Besides, the growth inhibition in assay [3] (setting [7]) is 7%; in assay [3] (setting [8]), 64%; in assay [3] (at 50.0 µM) it was 91% (active); in assay [4] (setting [7]) it was 10%; in assay [4] (setting [8]), 36%; in assay [4] (at 50.0 µM) it was 88.1% (active). Besides, the growth inhibition in assay [5] (setting [7]) is 3%; in assay [5] (setting [8]), 36%; in assay [5] (at 50.0 µM) it was 69.9%; in assay [6] (setting [7]), 9%; in assay [6] (setting [8]), 77% (active); in assay [6] (at 50.0 µM), 94.2% (active).

As for `Fc1cccc2c1cc1ccc3cccc4ccc2c1c34`, the growth inhibition is -1% in assay [1] (setting [7]); -11% in assay [1] (setting [8]); 89.2% (active) in assay [1] (at 50.0 µM); 0% in assay [2] (setting [7]); -6% in assay [2] (setting [8]); 40.4% in assay [2] (at 50.0 µM). For the same compound, the growth inhibition in assay [3] (setting [7]) is -5%; in assay [3] (setting [8]), -14%; in assay [3] (at 50.0 µM), 83.5% (active); in assay [4] (setting [7]), -3%; in assay [4] (setting [8]), -4%; in assay [4] (at 50.0 µM), 61.7%. In addition, the growth inhibition in assay [5] (setting [7]) was 0%; in assay [5] (setting [8]) it was -6%; in assay [5] (at 50.0 µM), 87.5% (active); in assay [6] (setting [7]) it was -5%; in assay [6] (setting [8]), -6%; in assay [6] (at 50.0 µM), 91.2% (active).

As for `CCC(=O)OC1=C(Cl)C(=O)c2ccccc2C1=O`, the growth inhibition in assay [1] (setting [7]) is 2%; in assay [1] (setting [8]), 98% (active); in assay [1] (at 50.0 µM), 71.8% (active); in assay [2] (setting [7]), 4%; in assay [2] (setting [8]), 99% (active); in assay [2] (at 50.0 µM), 27.2%. The growth inhibition in assay [3] (setting [7]) is 9%; in assay [3] (setting [8]) it was 99% (active); in assay [3] (at 50.0 µM), 63.8%; in assay [4] (setting [7]), 2%; in assay [4] (setting [8]) it was 98% (active); in assay [4] (at 50.0 µM), 0.15%. Moreover, the growth inhibition in assay [5] (setting [7]) was 6%; in assay [5] (setting [8]), 99% (active); in assay [5] (at 50.0 µM) it was 34.5%; in assay [6] (setting [7]), 14%; in assay [6] (setting [8]), 98% (active); in assay [6] (at 50.0 µM) it was 55.4%.
